Sampled rows, rich in hits. Any-hit rate of the full collection: about 0.9%.
SRC1 TRFRET art: flags TR-FRET format artefacts in PPARgamma SRC-1 recruitment agonist screen. 99,000 tested, 0.34% active. TR-FRET ratio at 8 µM. TR-FRET detection artefact counter-screen, emission ratio; stronger effect = higher value; in the data active = TR-FRET ratio above about 2300
PPARg SRC-3 ag: agonists of human PPARgamma SRC-3 coactivator recruitment | P37231 | biochemical PPARgamma/SRC-3 coactivator recruitment assay | activation, % at 8 µM | 200,000 tested, 0.26% active | AID 731; in the data active = activation above about 23%
Target sequence (P37231 whole entry, looked up): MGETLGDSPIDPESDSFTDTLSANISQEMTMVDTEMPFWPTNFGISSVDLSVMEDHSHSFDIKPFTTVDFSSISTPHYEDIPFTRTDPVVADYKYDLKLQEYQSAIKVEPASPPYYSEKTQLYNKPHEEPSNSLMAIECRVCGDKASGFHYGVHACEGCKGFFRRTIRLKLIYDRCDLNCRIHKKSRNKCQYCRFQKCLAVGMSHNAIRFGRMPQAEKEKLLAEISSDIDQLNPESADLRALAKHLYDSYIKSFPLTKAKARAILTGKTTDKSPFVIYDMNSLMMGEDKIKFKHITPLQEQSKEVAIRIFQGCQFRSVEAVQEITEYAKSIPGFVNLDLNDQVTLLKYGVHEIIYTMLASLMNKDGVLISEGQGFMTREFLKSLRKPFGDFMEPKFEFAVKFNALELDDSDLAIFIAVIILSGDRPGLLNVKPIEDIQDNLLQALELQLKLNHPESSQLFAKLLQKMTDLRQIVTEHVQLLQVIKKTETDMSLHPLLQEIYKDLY
SRC3 TRFRET art: counter-screen for PPARgamma SRC-3 recruitment agonists: TR-FRET artefact | PPARgamma/SRC-3 format; stronger effect = higher value | TR-FRET ratio at 8 µM | 99,000 tested, 0.39% active | AID 1048; in the data active = TR-FRET ratio above about 2000
PPARg SRC-1 ag: agonists of human PPARgamma SRC-1 coactivator recruitment; P37231; activation, % at 8 µM; PPARgamma-SRC-1 coactivator recruitment biochemical assay; AID 631; 200,000 tested, 0.41% active; in the data active = activation above about 19%
TR-FRET SRC-2 ct: counter-screen for PPARgamma SRC-2 recruitment agonists: TR-FRET artefact. stronger effect = higher value. TR-FRET ratio at 8 µM. 200,000 tested, 0.4% active. AID 1049; in the data active = TR-FRET ratio above about 2000
PPARg SRC-2 ag: PPARgamma-driven SRC-2 recruitment agonism | PPARgamma LBD-SRC-2 recruitment, biochemical | 200,000 tested, 0.34% active | activation, % at 8 µM
PPARg SRC2 conf: human PPARgamma SRC-2 recruitment agonism, confirmation; shares compounds with PPARg SRC-3 ag; biochemical SRC-2 recruitment by PPARgamma; activation, % at 8 µM; 790 tested, 52% active; AID 1297
PPARg SRC1 conf: confirmation of agonists of SRC-1 recruitment by human PPARgamma; shares compounds with PPARg SRC-3 ag; 790 tested, 43% active; PPARgamma–SRC-1 coactivator recruitment biochemical assay; activation, % at 8 µM; in the data active = activation above about 20%
PPARg SRC3 conf: confirmation of agonists of SRC-3 recruitment by human PPARgamma | shares compounds with PPARg SRC-3 ag | biochemical PPARgamma-SRC-3 coactivator recruitment, agonist mode | activation, % at 8 µM | 790 tested, 29% active; in the data active = activation above about 24%
A number is an active result; - = inactive; . = no result given. Cut-off read from the data, not from the text of the source, unless noted: active = activation above about 22%; inactive = the rest.

SMILES	SRC1 TRFRET art	PPARg SRC-3 ag	SRC3 TRFRET art	PPARg SRC-1 ag	TR-FRET SRC-2 ct	PPARg SRC-2 ag	PPARg SRC2 conf	PPARg SRC1 conf	PPARg SRC3 conf
CCn1c(SCC(=O)Nc2cc3oc4ccccc4c3cc2OC)nnc1-c1cccs1	.	-	.	-	-	25.9	-	-	-
Cc1cccc(CSc2nc(N)c(C#N)c(-c3cccs3)c2C#N)c1	.	-	.	-	-	23	-	-	-
Cc1cccc(-c2ccc(C=Nc3c(C)n(C)n(-c4ccccc4)c3=O)o2)c1	.	39	.	23	1999	30	-	-	-
Nc1c(C(=O)Nc2ccc(Br)cc2)sc2nc(-c3ccco3)ccc12	.	-	.	-	-	23	-	-	-
CCCCn1c(SCC(=O)Nc2cc(C)on2)nc2ccccc2c1=O	.	-	.	22	-	-	-	-	-
COC(=O)c1cc(C(=O)OCC(=O)NCc2ccc3c(c2)OCO3)cc([N+](=O)[O-])c1	-	-	-	-	-	-	.	.	.
Cc1ccc2nc(NC(=O)CSc3ncnc4c3oc3ccccc34)sc2c1	.	-	.	30	-	-	33	22	-
COc1cc(C2c3c(oc4ccccc4c3=O)C(=O)N2Cc2ccncc2)ccc1O (configuration not stated)	.	-	.	-	-	-	.	.	.
COc1cccc2c1C(=O)c1c(O)c3c(c(O)c1C2=O)C[C@@](O)(C(=O)CO)C[C@@H]3O[C@H]1C[C@H](N)[C@H](O)[C@H](C)O1	-	-	-	28	-	-	-	-	-
O=C(Nc1ccccc1F)c1ccc(-n2cncn2)nc1	.	-	.	-	-	23	-	-	-
C/C(=C\c1ccccc1)C(=O)Nc1ccc(S(=O)(=O)Nc2ncccn2)cc1	-	-	-	-	-	-	.	.	.
Cc1ccc(CSC2=Nc3ccccc3C3=NC(=O)CN23)cc1	-	-	-	-	-	-	.	.	.
CC(C)C1Cc2c(C#N)c(N)sc(=S)c2CO1 (configuration not stated)	.	47	.	33	2315	39	-	-	-
COc1ccc(/C=C(/C#N)C(=O)Nc2ccccc2C)cc1C(=O)O	-	-	-	-	-	-	.	.	.
CCOC(=O)c1sc(=NC(=O)c2cccs2)n(C)c1C	-	-	-	-	-	-	.	.	.
COc1ccc(-c2nc(S(=O)(=O)c3ccccc3)c(N3CCOCC3)o2)cc1	-	-	-	-	-	-	.	.	.
COc1ccc(S(=O)(=O)Nc2ccc3c(c2)OCO3)cc1C	.	-	.	-	-	24	-	-	-
C=CCn1c(-c2csc(-c3ccc(Cl)cc3)n2)n[nH]c1=S	.	-	.	-	-	-	.	.	.
Cc1ccc(NC(=O)CSc2nc3ccccc3c3nc(CCc4c(C)n[nH]c4C)nn23)cc1F	.	-	.	25	-	-	-	-	-
Cn1cc(SCC(=O)Nc2ccc3c(c2)OCO3)c2ccccc21	.	-	.	-	-	-	.	.	.
O=C(c1cc2c(s1)-c1ccccc1OC2)N1CCN(c2ccccc2)CC1	.	-	.	19	2061	-	-	-	-
Cc1c(O)c2c3c(cccc3c1O)C(=O)N(c1ccccc1)C2=O	2683	-	2155	24	2078	22	26	-	-
CCc1nc2ccc(C(=O)Nc3cccc(C(C)=O)c3)cc2nc1CC	-	-	-	-	-	-	.	.	.
Cc1cccc(CSc2nc3c(c(-c4cccs4)c2C#N)CN(C)CC3)c1	-	-	-	-	-	-	.	.	.
O=C(CSc1nnc(NC(=O)C2CC2)s1)Nc1ccc2c(c1)OCCO2	-	-	-	-	-	-	.	.	.
Cc1ccc(C(=O)OCC(=O)c2ccc[nH]2)s1	-	-	-	-	-	-	.	.	.
CCn1c(=O)cc(SCC(=O)Nc2ccc(C)cn2)c2ccccc21	2927	25.0	3211	37.8	2341	32.4	28.5	-	-
CC(Nc1ccc(Br)cn1)c1cc(Cl)ccc1O (configuration not stated)	.	52	.	78	-	37	33	51	41
CCn1c(=O)cc(SCC(=O)N2CCC(C)CC2)c2ccccc21	.	108	.	77	3414	79	44	29	29

Source: PubChem (The Scripps Research Institute Molecular Screening Center)
